About 83,000 compounds went through this panel and 20% of them were active in at least one assay; those are over-represented in the sample as a whole.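 Assay: single dose, 48 h. Readout: percent growth (0 = no net growth; negative = cell death). Active: <10.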 Active and inactive are the calls of the source.
What follows are compounds tested on SK-MEL-28 melanoma (assay: NCI-60 one-dose screen, 48 h (100 = growth as untreated, 0 = no growth, -100 = all killed)). Conditions: 10 µM unless noted.
With `O=C1C(Cl)=C(Nc2ccccc2)C(=O)C(Cl)=C1Nc1ccccc1` the growth was 119% (inactive). For `O=C(Nc1ccc(-n2cc(-c3ccncc3)c(-c3ccc(O)c(Cl)c3)n2)cc1)c1cc(C(F)(F)F)cc(C(F)(F)F)c1`, the growth was 68.8% (inactive). In the case of `CCn1c(C)nc([N+](=O)[O-])c1Sc1nc(N)nc2nc[nH]c12`, the growth is reported as 81.3% (inactive). With `Cc1cn(C2CC(N=[N+]=[N-])C(COP(=O)(O)OP(=O)(O)OP(=O)(O)O)O2)c(=O)[nH]c1=O` (configuration not stated) the growth was 99.1% (inactive). `COc1cc(/C=C\c2cc(/C=C\c3ccc(O)c(OC)c3)n(C(=O)CNc3ccccc3OC)n2)ccc1O` was tested, and the growth was 70% (inactive). `COc1ccc(Cl)cc1NC(=O)c1cc2c([nH]1)-c1nc(NC(=O)C(C)C)sc1CC2` was tested, and the growth was 112% (inactive). With `O=C(/C=C/c1ccco1)c1cccc(Nc2nc(Nc3ccccc3)nc(Nc3ccccc3)n2)c1` the growth was 95% (inactive). `O=C(Nc1ccc(-n2ccc3c(NC(=O)c4ccccc4)ncnc32)cc1)Nc1ccc(Cl)c(C(F)(F)F)c1` was tested, and the growth was 34.6% (inactive). `CN(C)CCCOc1c(Br)cc(/C=C/C(=O)N(C)CCc2cc(Br)c(OCCCN(C)C)c(Br)c2)cc1Br` was tested, and the growth was -49.4% (active). With `C=C(C)[C@@H]1C/C=C(\COC(=O)[C@H](OC(C)=O)C(NC(=O)c2ccccc2)c2ccccc2)CC[C@H]2O[C@]2(C)CC/C=C(\C)CC1` (some centres not stated) the growth was 77.1% [5 µM] (inactive). With `COc1ccc(Cl)cc1NC(=O)c1cc2c([nH]1)-c1nc(NC(=O)C(C)(C)C)sc1CC2` the growth was 94.2% (inactive). For `CC1CCC(C(C)C)C(NN)C1` (configuration not stated), the growth was 111% (inactive).

Source: PubChem BioAssay (NCI)
